The text below walks through data of the supplement of paper PMC10849652.

Targets with a hit are over-represented here; the source holds about 7,900 in all. About 0.6% of all pairs of compound and target were hits. Values without a mark were called inactive.

Chain of UniProt Q49A26 (Q49A26 whole entry, looked up): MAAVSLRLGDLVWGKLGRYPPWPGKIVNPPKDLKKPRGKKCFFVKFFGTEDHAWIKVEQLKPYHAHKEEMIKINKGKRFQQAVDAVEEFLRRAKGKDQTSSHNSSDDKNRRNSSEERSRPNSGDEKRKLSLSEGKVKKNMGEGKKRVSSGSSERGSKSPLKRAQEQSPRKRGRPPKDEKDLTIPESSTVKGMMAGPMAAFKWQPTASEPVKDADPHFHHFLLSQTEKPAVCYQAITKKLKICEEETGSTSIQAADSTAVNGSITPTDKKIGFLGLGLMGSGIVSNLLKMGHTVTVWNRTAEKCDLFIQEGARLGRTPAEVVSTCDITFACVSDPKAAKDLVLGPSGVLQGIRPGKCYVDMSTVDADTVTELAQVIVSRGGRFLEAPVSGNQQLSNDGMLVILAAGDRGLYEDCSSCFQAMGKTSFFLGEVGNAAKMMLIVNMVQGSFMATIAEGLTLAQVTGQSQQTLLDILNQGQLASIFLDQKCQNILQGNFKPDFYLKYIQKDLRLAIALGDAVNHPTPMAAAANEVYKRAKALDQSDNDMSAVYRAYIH
Chain of UniProt P30711 (P30711 whole entry, looked up): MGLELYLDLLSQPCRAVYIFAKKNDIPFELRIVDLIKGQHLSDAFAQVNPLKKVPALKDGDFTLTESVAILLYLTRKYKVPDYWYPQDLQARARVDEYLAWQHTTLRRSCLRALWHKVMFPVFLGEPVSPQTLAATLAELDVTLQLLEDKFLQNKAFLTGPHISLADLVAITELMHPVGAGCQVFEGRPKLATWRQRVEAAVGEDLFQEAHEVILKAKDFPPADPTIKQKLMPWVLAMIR
Chain of UniProt Q86VQ1 (Q86VQ1 whole entry, looked up): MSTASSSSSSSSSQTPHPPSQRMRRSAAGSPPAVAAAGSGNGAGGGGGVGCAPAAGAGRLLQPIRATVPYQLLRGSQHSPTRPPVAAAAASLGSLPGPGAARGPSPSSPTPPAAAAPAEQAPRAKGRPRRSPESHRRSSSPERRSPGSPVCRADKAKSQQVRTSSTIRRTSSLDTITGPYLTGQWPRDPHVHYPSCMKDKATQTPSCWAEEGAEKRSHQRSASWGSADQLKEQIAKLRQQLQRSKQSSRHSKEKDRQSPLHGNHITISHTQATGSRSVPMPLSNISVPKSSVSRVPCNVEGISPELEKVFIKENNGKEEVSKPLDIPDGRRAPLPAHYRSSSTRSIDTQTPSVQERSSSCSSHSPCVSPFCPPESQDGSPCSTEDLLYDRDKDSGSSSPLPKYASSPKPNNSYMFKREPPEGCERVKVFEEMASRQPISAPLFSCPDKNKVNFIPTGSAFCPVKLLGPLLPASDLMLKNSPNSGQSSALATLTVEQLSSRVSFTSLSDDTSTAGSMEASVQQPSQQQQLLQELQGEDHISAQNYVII
Chain of UniProt P36915 (P36915 whole entry, looked up): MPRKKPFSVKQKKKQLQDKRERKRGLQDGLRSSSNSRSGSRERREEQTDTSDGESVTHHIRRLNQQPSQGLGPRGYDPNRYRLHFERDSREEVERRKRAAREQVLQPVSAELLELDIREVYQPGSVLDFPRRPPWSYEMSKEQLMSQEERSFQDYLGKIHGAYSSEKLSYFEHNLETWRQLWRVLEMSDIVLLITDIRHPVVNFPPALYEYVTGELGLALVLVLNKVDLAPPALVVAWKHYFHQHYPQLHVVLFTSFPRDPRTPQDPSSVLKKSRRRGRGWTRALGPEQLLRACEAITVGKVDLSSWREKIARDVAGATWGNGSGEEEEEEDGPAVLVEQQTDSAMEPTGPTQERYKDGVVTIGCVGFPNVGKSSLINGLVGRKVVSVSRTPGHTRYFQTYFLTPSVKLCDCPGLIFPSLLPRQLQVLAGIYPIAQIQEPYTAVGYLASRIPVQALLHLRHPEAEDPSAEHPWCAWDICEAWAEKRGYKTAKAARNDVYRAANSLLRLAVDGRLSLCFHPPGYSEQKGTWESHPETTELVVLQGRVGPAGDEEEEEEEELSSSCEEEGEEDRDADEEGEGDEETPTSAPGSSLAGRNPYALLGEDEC
Chain of UniProt Q96I24 (Q96I24 whole entry, looked up): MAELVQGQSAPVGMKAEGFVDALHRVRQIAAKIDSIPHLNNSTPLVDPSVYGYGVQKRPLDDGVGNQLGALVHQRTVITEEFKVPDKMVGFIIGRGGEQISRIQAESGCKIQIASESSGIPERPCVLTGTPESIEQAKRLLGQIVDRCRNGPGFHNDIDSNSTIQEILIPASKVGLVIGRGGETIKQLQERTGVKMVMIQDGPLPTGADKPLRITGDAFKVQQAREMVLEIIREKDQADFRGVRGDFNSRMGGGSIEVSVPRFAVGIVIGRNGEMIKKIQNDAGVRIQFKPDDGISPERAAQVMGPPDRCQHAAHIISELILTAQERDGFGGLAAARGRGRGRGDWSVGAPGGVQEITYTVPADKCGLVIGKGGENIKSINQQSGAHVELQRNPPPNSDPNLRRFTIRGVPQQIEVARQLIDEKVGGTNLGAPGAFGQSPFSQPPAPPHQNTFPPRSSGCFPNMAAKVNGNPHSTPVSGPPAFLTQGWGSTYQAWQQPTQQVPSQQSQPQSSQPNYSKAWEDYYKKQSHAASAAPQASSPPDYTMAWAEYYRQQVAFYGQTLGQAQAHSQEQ
Chain of UniProt P01112 (P01112 whole entry, looked up): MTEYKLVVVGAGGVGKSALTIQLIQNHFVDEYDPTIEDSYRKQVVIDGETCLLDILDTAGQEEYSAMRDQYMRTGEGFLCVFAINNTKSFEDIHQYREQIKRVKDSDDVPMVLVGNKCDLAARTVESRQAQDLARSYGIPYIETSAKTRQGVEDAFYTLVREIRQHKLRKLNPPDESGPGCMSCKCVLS
Chain of UniProt P23434 (P23434 whole entry, looked up): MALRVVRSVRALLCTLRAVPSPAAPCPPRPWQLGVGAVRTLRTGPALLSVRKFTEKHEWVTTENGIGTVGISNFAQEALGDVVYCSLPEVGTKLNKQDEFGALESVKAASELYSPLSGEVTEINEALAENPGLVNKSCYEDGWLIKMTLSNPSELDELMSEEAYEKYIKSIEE
Chain of UniProt Q9Y613 (Q9Y613 whole entry, looked up): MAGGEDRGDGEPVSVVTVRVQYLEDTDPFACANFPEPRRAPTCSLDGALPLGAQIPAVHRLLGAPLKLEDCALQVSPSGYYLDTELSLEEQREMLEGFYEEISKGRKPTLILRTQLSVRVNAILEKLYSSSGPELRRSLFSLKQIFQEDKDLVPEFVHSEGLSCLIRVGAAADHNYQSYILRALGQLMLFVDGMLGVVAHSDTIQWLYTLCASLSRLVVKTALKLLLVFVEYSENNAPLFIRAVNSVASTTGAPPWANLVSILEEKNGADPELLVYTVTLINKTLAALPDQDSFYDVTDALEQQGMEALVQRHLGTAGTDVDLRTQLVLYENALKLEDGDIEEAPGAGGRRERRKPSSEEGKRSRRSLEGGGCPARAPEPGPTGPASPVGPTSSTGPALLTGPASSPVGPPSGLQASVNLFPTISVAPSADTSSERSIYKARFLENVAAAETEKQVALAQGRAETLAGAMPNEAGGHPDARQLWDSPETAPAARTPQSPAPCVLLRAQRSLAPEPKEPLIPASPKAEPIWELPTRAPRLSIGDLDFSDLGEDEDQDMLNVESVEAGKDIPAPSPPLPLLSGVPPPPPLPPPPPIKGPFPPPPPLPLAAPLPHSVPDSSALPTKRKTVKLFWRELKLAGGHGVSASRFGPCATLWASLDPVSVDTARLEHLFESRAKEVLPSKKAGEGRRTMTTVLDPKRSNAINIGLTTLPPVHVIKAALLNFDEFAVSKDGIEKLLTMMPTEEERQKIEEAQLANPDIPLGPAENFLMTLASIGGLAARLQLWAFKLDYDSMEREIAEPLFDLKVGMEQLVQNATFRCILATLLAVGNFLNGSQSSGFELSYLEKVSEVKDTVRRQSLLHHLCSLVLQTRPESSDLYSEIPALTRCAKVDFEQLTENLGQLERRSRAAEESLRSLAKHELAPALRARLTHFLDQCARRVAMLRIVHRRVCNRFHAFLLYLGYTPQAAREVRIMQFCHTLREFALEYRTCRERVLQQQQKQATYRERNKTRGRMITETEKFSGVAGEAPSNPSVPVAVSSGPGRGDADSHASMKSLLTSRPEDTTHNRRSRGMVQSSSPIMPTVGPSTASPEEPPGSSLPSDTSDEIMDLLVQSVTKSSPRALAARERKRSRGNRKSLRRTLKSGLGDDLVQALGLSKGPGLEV
Chain of UniProt P55084 (P55084 whole entry, looked up): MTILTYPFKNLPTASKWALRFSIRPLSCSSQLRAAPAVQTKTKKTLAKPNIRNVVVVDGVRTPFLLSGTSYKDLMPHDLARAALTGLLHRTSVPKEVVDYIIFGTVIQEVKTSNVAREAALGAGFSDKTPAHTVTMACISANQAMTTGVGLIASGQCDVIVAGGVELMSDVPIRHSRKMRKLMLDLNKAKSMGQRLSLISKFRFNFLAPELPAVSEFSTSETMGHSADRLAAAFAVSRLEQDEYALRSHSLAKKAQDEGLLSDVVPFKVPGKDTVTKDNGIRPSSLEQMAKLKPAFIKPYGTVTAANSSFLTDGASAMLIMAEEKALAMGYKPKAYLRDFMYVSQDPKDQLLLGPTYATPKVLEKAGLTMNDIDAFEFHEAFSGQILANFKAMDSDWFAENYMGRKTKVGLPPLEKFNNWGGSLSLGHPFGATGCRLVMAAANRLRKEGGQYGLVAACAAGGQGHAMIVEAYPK
Chain of UniProt O76003 (O76003 whole entry, looked up): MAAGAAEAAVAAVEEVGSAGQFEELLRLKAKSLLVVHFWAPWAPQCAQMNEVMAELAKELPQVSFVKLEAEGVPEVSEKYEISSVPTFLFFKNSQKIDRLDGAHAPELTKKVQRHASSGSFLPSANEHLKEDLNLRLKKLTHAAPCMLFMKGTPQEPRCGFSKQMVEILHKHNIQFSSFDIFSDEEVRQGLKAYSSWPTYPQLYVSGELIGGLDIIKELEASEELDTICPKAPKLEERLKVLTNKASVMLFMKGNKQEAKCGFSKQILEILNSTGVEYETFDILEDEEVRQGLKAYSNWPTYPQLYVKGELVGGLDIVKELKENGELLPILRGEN

Compound in this experiment: FC(F)(F)c1ccc(/C=C/c2nc(COc3ccc(CCCCn4ccnn4)cc3)co2)cc1 [mubritinib]
In words: log2 fold change, soluble protein after heating vs DMSO (PISA); higher = thermal stabilisation; K562 cells, 10 uM, 30 min; active = over 0.2 and 3.5 SD of the protein, either way, in both replicates (recomputed). Put shortly:
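Thermal stability values are relative to control samples and come from duplicates. They are expressed as log2 fold changes. For measurement, K562 cells (2×10^6 cells/mL) received 10 μM compound for 30 min, and aliquots were heated for 3 min over 48°C-58°C, pooled, and extracted at 4°C in PBS with 0.5% NP-40. Soluble protein, the supernatant after 21,000xg for 90 min, was quantified by TMTpro 16plex LC-MS/MS with equalised channel sums.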
For HSPA8 (UniProt E9PK54), the log2 fold change was 0.024.
As for FUCA1 (UniProt P04066), the log2 fold change is -0.008.
GCSH (UniProt P23434): the log2 fold change is -0.05.
Take IFNGR1 (UniProt P15260): the log2 fold change is 0.299.
Consider GSTM4 (UniProt Q03013), for which the log2 fold change was -0.08.
Consider GHDC (UniProt Q8N2G8), for which the log2 fold change is 0.01.
Take FUBP3 (UniProt Q96I24): the log2 fold change was -0.052.
On to GLCCI1 (UniProt Q86VQ1), for which the log2 fold change is 0.011.
With FAT1 (UniProt Q14517), the log2 fold change is 0.057.
Regarding FECH isoform 2 (UniProt P22830), the log2 fold change was 0.034.
In the case of GSTT1 (UniProt P30711), the log2 fold change is 0.012.
The same measure for HECTD1 (UniProt Q9ULT8): -0.144; for FHOD1 (UniProt Q9Y613): -0.218; for GLRX3 (UniProt O76003): -0.004.
In the case of HDAC2 (UniProt Q92769), the log2 fold change is 0.015.
Take HMGCR isoform 3 (UniProt P04035): the log2 fold change was 0.1.
Take HSPA8 (UniProt P11142): the log2 fold change was -0.002.
In the case of GLYR1 (UniProt Q49A26) it was 0.024; in that of HNRNPK isoform 2 (UniProt P61978), -0.024; in that of HDAC7 isoform 5 (UniProt Q8WUI4), -0.006.
In the case of GNL1 (UniProt P36915), the log2 fold change was 0.009.
In the case of GTF2E1 (UniProt P29083) it was 0.05.
Take GLA (UniProt P06280): the log2 fold change is 0.035.
Turning to FBXO42 (UniProt Q6P3S6), the log2 fold change was 0.059.
In the case of HRAS (UniProt P01112) it was 0.033; in that of IFT80 isoform 3 (UniProt Q9P2H3), 0.17.
On to HBA1 (UniProt P69905), for which the log2 fold change is 0.024.
In the case of HIKESHI (UniProt Q53FT3), the log2 fold change is 0.025.
Regarding HADHB (UniProt P55084), the log2 fold change is 0.571 (active).
For the target GOPC (UniProt Q9HD26), the log2 fold change is -0.226.
Consider HBQ1 (UniProt P09105), for which the log2 fold change was 0.039.
For the target HNRNPH2 (UniProt P55795), the log2 fold change is -0.115.
In the case of GIGYF2 (UniProt Q6Y7W6) it was -0.03.
